Inconclusive results are not listed. The source made the active and inactive calls. Calls come from the whole dose curve.
Key:
[1] = molecular target: Acetylcholinesterase (Homo sapiens) (UniProt P22303); test: Acetylcholinesterase (AChE) small molecule antagonists: colormetric cell-based qHTS assay (AID 1347395); note: nearly all actives have a fitted effect of over 30% in size
Procedure, shortened: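 SH-SY5Y cells attached overnight, exposed to compound 30 min at 37 C, then given DTNB/acetylthiocholine; after 90 min at 37 C, colorimetric thiocholine read gives cellular AChE activity.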

[2] = molecular target: Acetylcholinesterase (Homo sapiens) (UniProt P22303); test: Acetylcholinesterase (AChE) small molecule antagonists: enzyme-based qHTS assay (AID 1347397); settings: Potency: AChE enzyme activity inhibition; outcome: AChE enzyme activity inhibition; note: nearly all actives have a fitted effect of over 55% in size
Procedure, shortened: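 Recombinant human AChE (50 mU/mL) preincubated with compound 30 min at room temperature; acetylthiocholine plus DTNB then added, and thiocholine formation read colorimetrically after 10 min at room temperature. DMSO served as vehicle control.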

[3] = molecular target: Acetylcholinesterase (Homo sapiens) (UniProt P22303); test: Acetylcholinesterase (AChE) small molecule antagonists: fluorescence cell-based qHTS assay (AID 1347398); settings: Potency: AChE activity; outcome: AChE activity; note: nearly all actives have a fitted effect of over 50% in size
Procedure, shortened: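 SH-SY5Y cells (2000/well), attached overnight, incubated with compound 30 min at 37 C. Acetylthiocholine plus Thiolite Green then added for 40 min at room temperature. Thiocholine fluorescence (Ex/Em 490/520 nm) reports cellular AChE activity.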

[4] = molecular target: Acetylcholinesterase (Homo sapiens) (UniProt P22303); test: Acetylcholinesterase (AChE) small molecule antagonists: enzyme-based qHTS assay with human liver microsomes (AID 1347399); settings: Potency: qHTS inhibition; outcome: qHTS inhibition; note: nearly all actives have a fitted effect of over 60% in size
Procedure, shortened: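 Recombinant human AChE (50 mU/mL in the enzyme mix) and human liver microsomes (0.25 mg/mL final) were preincubated with compound and NADPH (0.25 mg/mL final) for 30 min at 37 C. Acetylthiocholine/DTNB was then added; thiocholine was read colorimetrically after 10 min at room temperature.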
% is set by controls: 0 for no effect and ±100 for the full control effect.

Sequence of Acetylcholinesterase (Homo sapiens) (P22303 whole entry, looked up): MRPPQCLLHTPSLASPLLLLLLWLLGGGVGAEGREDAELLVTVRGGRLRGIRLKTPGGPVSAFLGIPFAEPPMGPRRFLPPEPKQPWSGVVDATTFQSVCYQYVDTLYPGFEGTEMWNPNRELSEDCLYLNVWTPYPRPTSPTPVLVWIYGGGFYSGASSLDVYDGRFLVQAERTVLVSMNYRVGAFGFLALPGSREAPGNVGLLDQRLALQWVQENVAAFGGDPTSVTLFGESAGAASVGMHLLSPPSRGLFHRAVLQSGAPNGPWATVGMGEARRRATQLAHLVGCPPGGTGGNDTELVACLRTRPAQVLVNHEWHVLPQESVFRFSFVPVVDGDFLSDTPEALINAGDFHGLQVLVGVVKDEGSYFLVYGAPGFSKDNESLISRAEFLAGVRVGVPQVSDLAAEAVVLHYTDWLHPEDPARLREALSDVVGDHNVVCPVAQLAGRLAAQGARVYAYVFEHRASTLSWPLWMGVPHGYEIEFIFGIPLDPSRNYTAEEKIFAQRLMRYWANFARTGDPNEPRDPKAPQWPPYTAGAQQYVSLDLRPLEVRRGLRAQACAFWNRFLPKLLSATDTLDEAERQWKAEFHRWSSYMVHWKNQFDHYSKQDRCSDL

COCCCC/C(=N\OCCN)c1ccc(C(F)(F)F)cc1
inactive: Potency [1] | Potency [2] | Potency [3] | Potency [4]

O=S(=O)(O)c1cc(O)c2ccc(Nc3ccccc3)cc2c1
inactive: Potency [1] | Potency [2] | Potency [3] | Potency [4]

C=CC1CO1 (configuration not stated)
inactive: Potency [1] | Potency [2] | Potency [3] | Potency [4]

CO[Si](CCCNc1ccccc1)(OC)OC
inactive: Potency [1] | Potency [2] | Potency [3] | Potency [4]

O=C1Nc2ccc(Cl)cc2[C@@](C#CC2CC2)(C(F)(F)F)O1
inactive: Potency [1] | Potency [2] | Potency [3] | Potency [4]

C[C@H](CCC(=O)O)[C@H]1CC[C@H]2[C@@H]3C(=O)C[C@@H]4CC(=O)CC[C@]4(C)[C@H]3CC(=O)[C@]12C
inactive: Potency [1] | Potency [2] | Potency [3] | Potency [4]

CCC(C)NC(N)=O (configuration not stated)
inactive: Potency [1] | Potency [2] | Potency [3] | Potency [4]

C=CCc1ccccc1OCC(O)CNC(C)C (configuration not stated)
inactive: Potency [1] | Potency [2] | Potency [3] | Potency [4]

CCCN(CCC)CCc1cccc2c1CC(=O)N2
inactive: Potency [1] | Potency [2] | Potency [3] | Potency [4]

C=C(C)C1CCC(C)(O)CC1 (configuration not stated)
inactive: Potency [1] | Potency [2] | Potency [3] | Potency [4]

CC(C)(C)C1(CCc2ccc(Cl)cc2)CO1 (configuration not stated)
inactive: Potency [1] | Potency [2] | Potency [3] | Potency [4]

CCCCc1ccc(N)cc1
inactive: Potency [1] | Potency [2] | Potency [3] | Potency [4]

NC(=O)c1c(Cl)cccc1Cl
inactive: Potency [1] | Potency [2] | Potency [3] | Potency [4]

C=CCCCCCCCCC(=O)OCCCC
inactive: Potency [1] | Potency [2] | Potency [3] | Potency [4]

CCCCC(CC)CNCC(CC)CCCC (configuration not stated)
inactive: Potency [1] | Potency [2] | Potency [3] | Potency [4]

CCC(CO)(CO)[N+](=O)[O-]
inactive: Potency [1] | Potency [2] | Potency [3] | Potency [4]

OC(C#CCN1CCCC1)(c1ccccc1)c1ccccc1
inactive: Potency [1] | Potency [2] | Potency [3] | Potency [4]

CN1CCN(C2=Nc3ccccc3Oc3ccc(Cl)cc32)CC1
inactive: Potency [1] | Potency [2] | Potency [3] | Potency [4]

CC1(C)S[C@@H]2[C@H](N=CN3CCCCCC3)C(=O)N2[C@H]1C(=O)O
inactive: Potency [1] | Potency [2] | Potency [3] | Potency [4]

C=CCCCCCCCCCCCCCC
inactive: activity, negative = inhibition [1] 0.819% [at 23.6 µM] | activity change, negative = inhibition [2] 0.291% [at 23.6 µM] | activity change, negative = inhibition [3] 5.43% [at 23.8 µM] | activity change, negative = inhibition [4] -1.13% [at 23.6 µM]

CC/C=C\CCOC(=O)C(C)C
inactive: Potency [1] | Potency [2] | Potency [3] | Potency [4]

COc1cc(C(C)C)ccc1C
inactive: activity, negative = inhibition [1] 0.291% [at 23.6 µM] | activity change, negative = inhibition [2] 1.63% [at 23.6 µM] | activity change, negative = inhibition [3] 2.94% [at 23.8 µM] | activity change, negative = inhibition [4] -4.86% [at 23.6 µM]

CCCCC(CC)(CO)CO
inactive: Potency [1] | Potency [2] | Potency [3] | Potency [4]

C=CCOc1ccccc1OCC(O)CNC(C)C (configuration not stated)
inactive: outcome [1] | outcome [2] | outcome [3] | outcome [4]

CCCCCc1ccco1
inactive: Potency [1] | Potency [2] | Potency [3] | Potency [4]

Nc1ccc(C(=O)NCC(=O)O)cc1
inactive: Potency [1] | Potency [2] | Potency [3] | Potency [4]

CC(C)=CCC/C(C)=C/C#N
inactive: Potency [1] | Potency [2] | Potency [3] | Potency [4]

N#Cc1ccc(C2CCCc3cncn32)cc1 (configuration not stated)
inactive: Potency [1] | Potency [2] | Potency [3] | Potency [4]

Oc1ccc2c(c1)Cc1ccccc1-2
inactive: Potency [1] | Potency [2] | Potency [3] | Potency [4]

Cc1cc(C)c(C=O)c(C)c1
inactive: Potency [1] | Potency [2] | Potency [3] | Potency [4]

O=C1c2ccccc2-c2ccccc21
inactive: Potency [1] | Potency [2] | Potency [3] | Potency [4]

COc1cc2c(cc1OC)C(=O)CC2
inactive: Potency [1] | Potency [2] | Potency [3] | Potency [4]

CCCCCCCC/C=C\CCCCCCCC(=O)OCCCC
inactive: activity, negative = inhibition [1] 0.807% [at 23.6 µM] | activity change, negative = inhibition [2] 0.806% [at 23.6 µM] | activity change, negative = inhibition [3] -0.0934% [at 23.8 µM] | activity change, negative = inhibition [4] 0.083% [at 23.6 µM]

Cc1ccc(=O)n(-c2ccccc2)c1
inactive: Potency [1] | Potency [2] | Potency [3] | Potency [4]

COc1cc(OC)c2ccc(=O)oc2c1
inactive: Potency [1] | Potency [2] | Potency [3] | Potency [4]

CCCCC(CC)CN (configuration not stated)
inactive: Potency [1] | Potency [2] | Potency [3] | Potency [4]

C1COC1
inactive: Potency [1] | Potency [2] | Potency [3] | Potency [4]

O=C(O)/C=C/c1ccc(/C=C/C(=O)O)cc1
inactive: Potency [1] | Potency [2] | Potency [3] | Potency [4]

CC(=N\O)/C(C)=N/O
inactive: Potency [1] | Potency [2] | Potency [3] | Potency [4]

COc1ccc([C@@H]2Sc3ccccc3NC(=O)[C@@H]2O)cc1
inactive: Potency [1] | Potency [2] | Potency [3] | Potency [4]

O=C(O)COc1ccc2ccccc2c1
inactive: Potency [1] | Potency [2] | Potency [3] | Potency [4]

CC(=O)c1ccc[nH]1
inactive: Potency [1] | Potency [2] | Potency [3] | Potency [4]

CCC(C)(CCC(C)C)C(=O)O (configuration not stated)
inactive: Potency [1] | Potency [2] | Potency [3] | Potency [4]

From PubChem BioAssay (Tox21)
